Reference: PubChem BioAssay (NCI)
About 79,000 compounds went through this panel and 15% of them were active in at least one assay; those are over-represented in the sample as a whole. Calls of active or inactive are those of the source. Cut-off read from the data, not from the text of the source: active = growth inhibition above about 70%; inactive = the rest. *1 amine or outer side, *2 acyl side, *3 side chain or, on linkers, in order; H or OH if unused. Where a SMILES comes first, the peptide text is derived from it. The star is where a group is joined. γGlu = O=C(O)[CH](CCC(=O)[*:2])N[*:1]; NHOH = ON*

Experiments:
[1] = NCI Yeast Anticancer Drug Screen. Data for the rad50 strain (AID 155);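 note: 0% = growth of vehicle-only cultures of the same strain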; settings: S. cerevisiae rad50 strain growth inhibition; at 50.0 µM; active compounds read high
Summary of the method: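 Yeast carrying a defined DNA repair defect were exposed to test compounds, and growth was compared with vehicle-treated controls to give percent inhibition.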

[2] = NCI Yeast Anticancer Drug Screen. Data for the mec2-1 strain (AID 157); settings: S. cerevisiae mec2-1 strain, at 50.0 µM, active compounds read high
Summary of the method: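 Using mec2-1 yeast: add compound, measure growth, express inhibition versus vehicle-treated cultures.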

[3] = NCI Yeast Anticancer Drug Screen. Data for the sgs1 mgt1 strain (AID 161);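 note: 0% = growth of cultures given vehicle only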; settings: S. cerevisiae sgs1 mgt1 strain, at 50.0 µM, active compounds read high
Summary of the method: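 Yeast cells carrying a defined DNA-repair defect were exposed to test compounds. Growth inhibition was measured relative to vehicle-treated controls.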

[4] = NCI Yeast Anticancer Drug Screen. Data for the cln2 rad14 strain (AID 165);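 note: 0% = growth equal to vehicle treated cultures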; settings: S. cerevisiae cln2 rad14 strain, at 50.0 µM, active compounds read high
Summary of the method: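 Yeast strain cln2 rad14, bearing defects in cell cycle control and DNA repair, serves as the test system; values reflect growth inhibition compared with vehicle.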

[5] = NCI Yeast Anticancer Drug Screen. Data for the bub3 strain (AID 167); settings: S. cerevisiae bub3 mutant strain, at 50.0 µM, active compounds read high
Summary of the method: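 Compounds were applied to a genetically altered yeast strain carrying a cell-cycle control defect. Growth inhibition was scored against vehicle-treated controls.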

[6] = NCI Yeast Anticancer Drug Screen. Data for the mlh1 rad18 strain (AID 175); settings: S. cerevisiae mlh1 rad18 strain growth inhibition; at 50.0 µM; active compounds read high
Summary of the method: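 Steps: expose repair-defective yeast to compound; measure growth; express inhibition against vehicle-treated controls.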

Measured: growth inhibition

CC1CN(C(c2ccccc2)c2ccccc2)CCN1CCO (stereo unspecified)
inactive: [1] -3.75% | [2] 20.6% | [3] 12.3% | [4] -65.2% | [5] 4.85% | [6] 25.4%

CC(=O)OC(C)C1CCCC1OC(C)=O (stereo unspecified)
inactive: [1] -3.95% | [2] 9.2% | [3] -9.95% | [4] 5.75% | [5] -15.1% | [6] -22.5%

N#CC(N)c1ccc(OCCCCCCCCCCOc2ccc(C(N)C#N)cc2)cc1 (stereo unspecified)
inactive: [1] 1.5% | [2] 2.65% | [3] -27.2% | [4] -7.8% | [5] -17.4% | [6] -20.8%

CCCCCCCCCCCCCCCCCCCCCCCCCC
inactive: [1] -11.4% | [2] -2.55% | [3] -19.2% | [4] 19.9% | [5] -0.05% | [6] 5.6%

CC(=O)Nn1cnc(C(=N)C#N)c1N
inactive: [1] -27.1% | [2] -6.15% | [3] -6.15% | [4] 11.8% | [5] -0.75% | [6] -2.95%

CCOC(=O)c1c(C)c2c(n1C)CC/C(=C/NCCc1ccccc1)C2=O
active: [1] 93% | [2] 79% | [3] 86.4% | [5] 90.5% | [6] 93.3%
inactive: [4] 29.8%

COc1ccc2nc3cc(Cl)ccc3c(NCCNCC(C)(C)O)c2c1
inactive: [1] 23.4% | [2] 15.8% | [3] 18.5% | [4] 63.8% | [5] 27.1% | [6] 22.1%

CCC1=CC(C(O)CC(C)C)C(C)(Cc2ccc(CC)cn2)NC1c1ccccc1 (stereo unspecified)
inactive: [1] 24.9% | [2] 14.8% | [3] 40.2% | [4] 11.9% | [5] 54.1% | [6] 50.3%

NNC(=O)CNC(=O)c1ccccc1
inactive: [1] 11.5% | [2] -14.6% | [3] -10.9% | [4] 1.85% | [5] 0% | [6] -15%

CC(CCl)CC#N (stereo unspecified)
inactive: [1] -5.6% | [2] -19.1% | [3] 7.9% | [4] 13.1% | [5] -10% | [6] -1.1%

CC(=O)NCCc1ccc2c(c1)[nH]c1ccccc12
inactive: [1] -1.9% | [2] -36% | [3] -8.75% | [4] 12.6% | [5] -17.1% | [6] -8.05%

C=CCOc1cc2c(cc1C(C)c1ccc(OC)c(OC)c1)OCO2 (stereo unspecified)
inactive: [1] 32.9% | [2] -3.2% | [3] 17.3% | [4] 18.4% | [5] 6.25% | [6] 49.2%

CC1=NN(c2ccccc2)C(=O)/C1=C1\SC(c2ccccc2)(c2ccccc2)c2ccccc21
inactive: [1] -29.4% | [2] 0.9% | [3] 1.8% | [4] 7.95% | [5] 23.2% | [6] -30.4%

NC(CCC(=O)NC(CCC(=O)NO)C(=O)NCC(=O)O)C(=O)O (stereo unspecified) (γGlu-Glu(NHOH)-Gly-OH; configuration not given here)
inactive: [1] -29.5% | [2] -3.2% | [3] -11.6% | [4] 2.05% | [5] -4.85% | [6] -42.5%

c1ccc(-c2cc(-c3ccccc3)nc(-c3ccncc3)c2)cc1
inactive: [1] -16.1% | [2] -35.3% | [3] 2.9% | [4] 13.8% | [5] 1.55% | [6] -63.7%

CCOC(=O)C1CCC2c3[nH]c4ccccc4c3CCN2C1=O (stereo unspecified)
inactive: [1] -25.3% | [2] -39.8% | [3] -8.65% | [4] 1.6% | [5] 31.1% | [6] -20.9%

CC1COC(C)(C)O1 (stereo unspecified)
inactive: [1] 19.3% | [2] -31.6% | [3] 16.4% | [4] 0.65% | [5] 8% | [6] 11.2%

COc1ccc(C2OC3=Nc4cc(C)c(C)cc4NC3C2=O)cc1OC (stereo unspecified)
inactive: [1] 15.7% | [2] -6.75% | [3] -6.15% | [4] -1.9% | [5] -23.4% | [6] 1.9%

O=C1Oc2ccccc2C(=O)C1=Ic1ccccc1
inactive: [1] 31.3% | [2] 52.9% | [4] 51.3% | [5] 38% | [6] 56%
active: [3] 73.6%

O=[N+]([O-])c1ccc(O)c(C=NCCCN=Cc2cc([N+](=O)[O-])ccc2O)c1
inactive: [1] 0.7% | [2] 7.95% | [3] -5% | [4] -6.95% | [5] 9% | [6] -11.3%

Cc1ccc(N=N/C(=N/NC(=O)c2ccccc2)c2ccc(N(CCC#N)CCC#N)cc2C)cc1
inactive: [1] 0.85% | [2] 3.3% | [3] -9.65% | [4] -16.3% | [5] -3.25% | [6] -40%

Brc1ccc(-c2ccc(-c3ccc(Br)cc3)s2)cc1
inactive: [1] 30.4% | [2] 13.8% | [3] 36.5% | [4] 19.8% | [5] -1.55% | [6] 4%

O=[N+]([O-])c1ccc2c(c1)C(=Nc1ccccc1)c1cc([N+](=O)[O-])cc([N+](=O)[O-])c1-2
inactive: [1] 8.3% | [2] 5.65% | [3] 19.1% | [4] 21.1% | [5] 3.5% | [6] 13.4%

COc1ccc(CCNc2ncc([N+](=O)[O-])cc2N)cc1OC
inactive: [1] 5.15% | [2] -8.75% | [3] -10.8% | [4] -20.9% | [5] 6.25% | [6] 2.75%

N#Cc1c(-c2ccccc2)nc(-c2ccccc2)sc1=S
active: [6] 73.8%
inactive: [1] 12.1% | [2] -0.7% | [3] 42% | [4] 4.55% | [5] 48.1%

Cc1c(F)c(F)c(-c2c(F)c(F)c(C)c(F)c2F)c(F)c1F
inactive: [1] 5% | [2] -35.2% | [3] -17.3% | [4] 8.3% | [5] -16.2% | [6] 0.1%

COCCCNC(=S)N/N=C/c1ccccc1O
inactive: [1] -2.4% | [2] -31.1% | [3] 16.6% | [4] 12.2% | [5] 11.2% | [6] 4%

CC(C)(C)c1ccn[nH]1.CC(C)(C)c1ccn[nH]1.[Cl-].[Cl-].[O]=[V][O-]
inactive: [1] 0.9% | [2] -12.4% | [3] 9.65% | [4] -29.2% | [5] -21.8% | [6] -12.8%

CC(=O)Nc1ccc(C(=O)NN2C(=O)C(Cl)C2c2ccc(Cl)cc2)cc1 (stereo unspecified)
inactive: [1] -50.3% | [2] -32.3% | [3] -42.8% | [4] -27.3% | [5] -28.9% | [6] -43.5%

O=C(COc1ccc(Cl)cc1C(=O)O)NCc1cccc2ccccc12
inactive: [1] -0.2% | [2] 36% | [3] 41.8% | [4] 0.9% | [5] 46% | [6] 31.6%

CN1c2ccccc2C(=O)NC12CCN(CCCC(=O)c1ccc(F)cc1)CC2
inactive: [1] 6.6% | [2] 6.95% | [3] 46.8% | [4] 35.6% | [5] 21.9% | [6] 7%

C/C(CC(=O)Nc1ccc(C)c(C)c1)=N\NC(N)=S
inactive: [1] -13.8% | [2] -6.1% | [3] 1.45% | [4] 18.2% | [5] 0.05% | [6] -2.4%

CC(=O)COc1ccccc1-c1ccccc1
inactive: [1] 5.4% | [2] 8.55% | [3] 4.9% | [4] -34.8% | [5] 8.6% | [6] -14.7%

CC/C(=C(\CC)c1ccc(OC2C=CCCC2)cc1)c1ccc(OC2C=CCCC2)cc1 (stereo unspecified)
inactive: [1] 28.3% | [2] -4.7% | [3] 7% | [4] -2.55% | [5] -13.8% | [6] -0.1%

O=C(Nc1ccc(F)cc1)c1ccc(Cl)cc1Cl
inactive: [1] -7.4% | [2] -28.4% | [3] -9% | [4] 13.7% | [5] -4.2% | [6] -2.35%

O=C(C(=O)c1ccco1)c1ccco1
inactive: [1] 64.1% | [2] -0.45% | [3] 34.1% | [4] -24.6% | [5] 21.1% | [6] 35%

NC(=O)/C=C/C(N)=O
inactive: [1] 13.6% | [2] -9.45% | [3] -16.7% | [4] -13.5% | [5] -5.05% | [6] 2.7%

CCC(CC(N)=O)C(C#N)(C#N)C(N)=O (stereo unspecified)
inactive: [1] 12.9% | [2] 5.05% | [3] -4.05% | [4] -2.85% | [5] 7.1% | [6] 3.95%

CCOC(=O)C1=C(C)NC(C)=C(C(=O)OCC)C1c1c(C)noc1C
inactive: [1] 19.6% | [2] 18.6% | [3] 60.7% | [4] 19.3% | [5] 6.95% | [6] 61.4%

Cc1ccc(NC(=O)Oc2ccccn2)cc1
inactive: [1] -9.7% | [2] -30.5% | [3] -8.05% | [4] -4.4% | [5] -0.35% | [6] -6.25%

COc1cccc(C2NC(=O)c3c(n[nH]c3N)S2)c1O (stereo unspecified)
inactive: [1] -14.8% | [2] -43.4% | [3] -10.5% | [4] -6.55% | [5] 5.85% | [6] -40.1%
